Our source for the inhibition values is ChEMBL document CHEMBL1961873, “Compounds: GSK PKIS; Assays: Nanosyn kinase panel” (2012).

Where “and” joins values, the source holds several entries; their conditions need not be identical. Equal values may be shown once.

For assay [1], the target named is Tyrosine-protein kinase receptor UFO (Homo sapiens) (UniProt P30530). The following applies: at 1 µM.
In assay [2] the target is Tyrosine-protein kinase Blk (Homo sapiens) (UniProt P51451). As to conditions: at 0.1 µM.
Assay [3] has the same target. As to conditions: at 1 µM.
In assay [4] the target is T1, Cytoplasmic tyrosine-protein kinase BMX (Homo sapiens) (UniProt P51813).
T1 sequence (whole entry): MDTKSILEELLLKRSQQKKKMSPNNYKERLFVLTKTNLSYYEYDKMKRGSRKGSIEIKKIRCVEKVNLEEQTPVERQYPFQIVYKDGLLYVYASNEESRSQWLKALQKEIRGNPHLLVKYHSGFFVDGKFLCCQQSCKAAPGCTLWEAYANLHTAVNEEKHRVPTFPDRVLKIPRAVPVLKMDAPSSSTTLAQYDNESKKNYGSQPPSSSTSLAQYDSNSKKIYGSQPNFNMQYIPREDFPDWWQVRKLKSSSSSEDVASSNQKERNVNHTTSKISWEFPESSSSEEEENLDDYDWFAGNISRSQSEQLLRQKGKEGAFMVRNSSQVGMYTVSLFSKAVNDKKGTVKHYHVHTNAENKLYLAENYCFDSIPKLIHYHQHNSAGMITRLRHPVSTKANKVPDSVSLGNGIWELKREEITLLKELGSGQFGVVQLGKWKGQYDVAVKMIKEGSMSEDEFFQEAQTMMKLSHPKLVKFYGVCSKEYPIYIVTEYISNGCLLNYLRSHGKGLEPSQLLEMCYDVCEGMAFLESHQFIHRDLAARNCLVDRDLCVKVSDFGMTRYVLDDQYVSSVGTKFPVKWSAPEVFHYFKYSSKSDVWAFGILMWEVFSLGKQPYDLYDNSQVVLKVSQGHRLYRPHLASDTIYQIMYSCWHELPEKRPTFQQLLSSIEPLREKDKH
As to conditions: at 0.1 µM.

Assay [5] deals with T1, Cytoplasmic tyrosine-protein kinase BMX (Homo sapiens). The following applies: at 1 µM.
The target of assay [6] is Protein-tyrosine kinase 6 (Homo sapiens) (UniProt Q13882). As to conditions: at 0.1 µM.
Assay [7] shares this target. The following applies: at 1 µM.
In assay [8] the target is Tyrosine-protein kinase BTK (Homo sapiens) (UniProt Q06187). The following applies: at 0.1 µM.
Assay [9] shares this target. As to conditions: at 1 µM.
The target in assay [10] is Tyrosine-protein kinase CSK (Homo sapiens) (UniProt P41240). As to conditions: at 0.1 µM.
For assay [11] the target is unchanged. The following applies: at 1 µM.
Assay [12] addresses T2, Discoidin domain-containing receptor 2 (Homo sapiens) (UniProt Q16832).
T2 sequence (whole entry): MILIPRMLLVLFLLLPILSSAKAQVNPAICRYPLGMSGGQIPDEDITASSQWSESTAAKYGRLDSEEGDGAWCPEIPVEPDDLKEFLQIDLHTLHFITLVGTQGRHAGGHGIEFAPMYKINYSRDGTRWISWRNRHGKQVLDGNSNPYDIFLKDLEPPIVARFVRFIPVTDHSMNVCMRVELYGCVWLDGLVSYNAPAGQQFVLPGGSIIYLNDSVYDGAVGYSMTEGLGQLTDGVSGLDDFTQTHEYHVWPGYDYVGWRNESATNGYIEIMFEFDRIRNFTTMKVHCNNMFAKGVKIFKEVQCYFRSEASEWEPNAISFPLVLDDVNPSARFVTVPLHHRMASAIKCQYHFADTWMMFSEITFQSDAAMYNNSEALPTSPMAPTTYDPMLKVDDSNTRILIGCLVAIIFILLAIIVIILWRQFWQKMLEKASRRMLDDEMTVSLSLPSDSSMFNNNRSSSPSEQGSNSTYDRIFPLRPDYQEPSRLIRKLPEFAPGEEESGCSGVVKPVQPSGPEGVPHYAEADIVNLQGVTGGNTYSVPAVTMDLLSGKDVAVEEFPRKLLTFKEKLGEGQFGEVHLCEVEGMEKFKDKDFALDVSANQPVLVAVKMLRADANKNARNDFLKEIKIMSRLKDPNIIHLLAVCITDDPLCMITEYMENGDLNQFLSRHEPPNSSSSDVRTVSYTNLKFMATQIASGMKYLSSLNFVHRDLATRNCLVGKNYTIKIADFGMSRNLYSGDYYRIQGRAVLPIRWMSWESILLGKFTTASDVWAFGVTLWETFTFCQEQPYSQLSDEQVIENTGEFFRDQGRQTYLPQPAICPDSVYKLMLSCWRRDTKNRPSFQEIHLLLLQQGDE
As to conditions: at 0.1 µM.

The target in assay [13] is T2, Discoidin domain-containing receptor 2 (Homo sapiens). The following applies: at 1 µM.
The target of assay [14] is Epidermal growth factor receptor (Homo sapiens) (UniProt P00533). The following applies: at 0.1 µM.
For assay [15] the target is unchanged. As to conditions: at 1 µM.
The test system of assay [16] is Epidermal growth factor receptor (Homo sapiens), P00533 [L858R]. As to conditions: at 0.1 µM.
For assay [17] the test system is unchanged. As to conditions: at 1 µM.
The test system of assay [18] is Epidermal growth factor receptor (Homo sapiens), P00533 [L861Q]. The following applies: at 0.1 µM.
Assay [19] shares this test system. As to conditions: at 1 µM.
The subject of assay [20] is Epidermal growth factor receptor (Homo sapiens), P00533 [T790M]. The following applies: at 0.1 µM.

Tyrosine-protein kinase receptor UFO (Homo sapiens), sequence (P30530 whole entry): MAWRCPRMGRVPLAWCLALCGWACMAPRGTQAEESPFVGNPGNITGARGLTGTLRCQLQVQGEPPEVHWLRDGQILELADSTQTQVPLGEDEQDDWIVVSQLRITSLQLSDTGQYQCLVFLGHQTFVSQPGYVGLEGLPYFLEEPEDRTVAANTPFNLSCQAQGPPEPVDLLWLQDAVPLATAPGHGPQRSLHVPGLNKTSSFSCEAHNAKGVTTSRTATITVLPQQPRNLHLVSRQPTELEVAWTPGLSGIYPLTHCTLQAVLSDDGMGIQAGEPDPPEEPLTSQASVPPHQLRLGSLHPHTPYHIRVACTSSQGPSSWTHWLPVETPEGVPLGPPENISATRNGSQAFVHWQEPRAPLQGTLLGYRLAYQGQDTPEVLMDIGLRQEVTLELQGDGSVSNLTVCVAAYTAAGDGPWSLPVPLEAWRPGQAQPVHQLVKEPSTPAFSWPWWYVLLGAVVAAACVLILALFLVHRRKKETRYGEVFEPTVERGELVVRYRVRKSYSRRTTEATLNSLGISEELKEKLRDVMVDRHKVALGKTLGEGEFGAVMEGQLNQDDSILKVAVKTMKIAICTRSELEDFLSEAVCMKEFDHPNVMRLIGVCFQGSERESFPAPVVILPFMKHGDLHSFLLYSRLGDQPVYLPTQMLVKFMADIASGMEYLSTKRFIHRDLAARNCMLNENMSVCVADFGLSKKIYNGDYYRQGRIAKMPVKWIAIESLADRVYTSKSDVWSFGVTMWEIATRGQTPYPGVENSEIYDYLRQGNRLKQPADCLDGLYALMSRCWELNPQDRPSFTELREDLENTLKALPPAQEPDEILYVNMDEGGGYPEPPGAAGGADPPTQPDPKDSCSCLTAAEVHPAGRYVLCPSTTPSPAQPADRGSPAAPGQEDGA
Tyrosine-protein kinase Blk (Homo sapiens), sequence (P51451 2-505 limits assumed): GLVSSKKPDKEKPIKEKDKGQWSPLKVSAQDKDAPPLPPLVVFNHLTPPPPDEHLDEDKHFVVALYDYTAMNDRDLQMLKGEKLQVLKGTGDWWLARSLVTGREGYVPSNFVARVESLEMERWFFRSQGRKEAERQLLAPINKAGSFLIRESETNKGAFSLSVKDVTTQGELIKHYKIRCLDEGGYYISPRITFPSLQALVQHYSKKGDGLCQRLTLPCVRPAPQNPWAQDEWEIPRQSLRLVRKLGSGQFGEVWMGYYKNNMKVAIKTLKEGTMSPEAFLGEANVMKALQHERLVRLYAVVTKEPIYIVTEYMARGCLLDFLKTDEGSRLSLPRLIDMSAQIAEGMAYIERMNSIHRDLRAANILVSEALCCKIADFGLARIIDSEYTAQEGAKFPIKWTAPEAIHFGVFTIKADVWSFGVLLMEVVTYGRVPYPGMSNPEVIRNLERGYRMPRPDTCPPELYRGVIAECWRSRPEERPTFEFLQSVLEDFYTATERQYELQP
Epidermal growth factor receptor (Homo sapiens), sequence (P00533 whole entry): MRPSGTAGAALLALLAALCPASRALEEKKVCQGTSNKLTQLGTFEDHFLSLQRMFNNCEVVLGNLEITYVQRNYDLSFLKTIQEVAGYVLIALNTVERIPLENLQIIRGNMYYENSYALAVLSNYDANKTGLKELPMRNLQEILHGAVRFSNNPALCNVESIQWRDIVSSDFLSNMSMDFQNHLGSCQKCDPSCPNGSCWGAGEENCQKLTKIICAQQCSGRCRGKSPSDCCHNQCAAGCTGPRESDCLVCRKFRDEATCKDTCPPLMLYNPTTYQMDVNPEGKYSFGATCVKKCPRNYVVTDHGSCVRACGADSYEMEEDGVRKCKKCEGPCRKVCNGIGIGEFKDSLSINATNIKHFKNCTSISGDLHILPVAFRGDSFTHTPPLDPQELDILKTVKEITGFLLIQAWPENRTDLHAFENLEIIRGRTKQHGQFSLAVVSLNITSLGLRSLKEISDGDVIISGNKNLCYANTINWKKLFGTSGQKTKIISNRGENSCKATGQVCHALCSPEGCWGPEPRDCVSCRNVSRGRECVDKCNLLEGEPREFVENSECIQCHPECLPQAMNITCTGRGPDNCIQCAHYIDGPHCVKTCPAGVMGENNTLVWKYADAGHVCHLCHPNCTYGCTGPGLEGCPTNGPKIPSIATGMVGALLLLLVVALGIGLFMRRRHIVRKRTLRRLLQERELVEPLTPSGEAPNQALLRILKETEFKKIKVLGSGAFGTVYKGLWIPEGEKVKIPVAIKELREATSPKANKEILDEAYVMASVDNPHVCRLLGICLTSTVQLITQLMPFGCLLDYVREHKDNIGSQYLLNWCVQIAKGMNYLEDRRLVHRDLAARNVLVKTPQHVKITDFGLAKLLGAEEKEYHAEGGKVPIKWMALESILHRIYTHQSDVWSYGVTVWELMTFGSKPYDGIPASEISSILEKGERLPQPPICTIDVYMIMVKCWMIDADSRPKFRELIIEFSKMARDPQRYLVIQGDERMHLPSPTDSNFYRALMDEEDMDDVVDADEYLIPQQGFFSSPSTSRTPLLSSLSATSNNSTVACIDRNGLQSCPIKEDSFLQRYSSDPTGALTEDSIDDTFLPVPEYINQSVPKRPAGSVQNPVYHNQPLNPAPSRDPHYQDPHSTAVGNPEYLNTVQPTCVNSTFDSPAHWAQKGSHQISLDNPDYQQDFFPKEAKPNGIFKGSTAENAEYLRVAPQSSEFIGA
Tyrosine-protein kinase CSK (Homo sapiens), sequence (P41240 2-450 limits assumed): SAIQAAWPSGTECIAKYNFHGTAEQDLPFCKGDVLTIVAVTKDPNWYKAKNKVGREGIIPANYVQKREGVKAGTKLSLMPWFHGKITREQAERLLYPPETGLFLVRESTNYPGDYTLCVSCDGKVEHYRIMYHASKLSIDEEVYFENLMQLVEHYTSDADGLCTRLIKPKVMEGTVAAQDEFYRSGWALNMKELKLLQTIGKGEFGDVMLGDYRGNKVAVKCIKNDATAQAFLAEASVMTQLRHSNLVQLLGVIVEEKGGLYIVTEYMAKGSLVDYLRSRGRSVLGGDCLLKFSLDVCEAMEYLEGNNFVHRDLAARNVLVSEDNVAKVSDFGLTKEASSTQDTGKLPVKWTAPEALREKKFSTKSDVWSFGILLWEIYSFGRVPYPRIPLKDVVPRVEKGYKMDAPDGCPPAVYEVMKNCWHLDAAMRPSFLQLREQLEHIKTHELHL
Epidermal growth factor receptor (Homo sapiens), P00533 [L858R], sequence (P00533 whole entry L858R): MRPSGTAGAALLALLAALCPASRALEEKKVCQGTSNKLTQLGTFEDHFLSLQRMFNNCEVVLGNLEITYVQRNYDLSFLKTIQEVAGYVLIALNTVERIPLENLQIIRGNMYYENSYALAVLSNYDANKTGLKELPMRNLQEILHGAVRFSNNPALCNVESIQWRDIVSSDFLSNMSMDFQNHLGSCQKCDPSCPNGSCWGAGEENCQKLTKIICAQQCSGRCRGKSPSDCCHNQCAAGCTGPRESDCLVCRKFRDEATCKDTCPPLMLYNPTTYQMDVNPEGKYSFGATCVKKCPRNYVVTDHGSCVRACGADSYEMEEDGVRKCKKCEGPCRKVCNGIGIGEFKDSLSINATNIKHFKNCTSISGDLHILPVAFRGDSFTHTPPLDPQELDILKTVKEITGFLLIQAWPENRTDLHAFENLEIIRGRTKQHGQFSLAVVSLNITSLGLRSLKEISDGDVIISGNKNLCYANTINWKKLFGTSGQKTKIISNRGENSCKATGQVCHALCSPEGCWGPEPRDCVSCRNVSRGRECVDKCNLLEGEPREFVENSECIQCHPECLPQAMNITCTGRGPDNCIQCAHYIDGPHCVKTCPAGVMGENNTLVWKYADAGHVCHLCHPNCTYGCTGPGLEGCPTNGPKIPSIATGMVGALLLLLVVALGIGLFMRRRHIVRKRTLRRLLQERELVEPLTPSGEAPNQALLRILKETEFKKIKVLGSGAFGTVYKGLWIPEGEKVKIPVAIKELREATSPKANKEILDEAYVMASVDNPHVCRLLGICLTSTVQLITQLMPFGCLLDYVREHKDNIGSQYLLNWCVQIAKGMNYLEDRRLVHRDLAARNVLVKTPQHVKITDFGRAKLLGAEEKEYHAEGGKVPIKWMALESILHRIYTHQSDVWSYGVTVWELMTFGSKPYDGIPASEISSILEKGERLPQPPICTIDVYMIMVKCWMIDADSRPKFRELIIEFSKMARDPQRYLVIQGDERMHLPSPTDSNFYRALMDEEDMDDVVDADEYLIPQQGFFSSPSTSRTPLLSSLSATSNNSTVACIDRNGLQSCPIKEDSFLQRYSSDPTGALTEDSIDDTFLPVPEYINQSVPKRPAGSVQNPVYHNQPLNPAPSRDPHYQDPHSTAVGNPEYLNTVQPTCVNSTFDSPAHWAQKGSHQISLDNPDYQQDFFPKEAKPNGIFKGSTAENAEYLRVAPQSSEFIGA
Tyrosine-protein kinase BTK (Homo sapiens), sequence (Q06187 whole entry): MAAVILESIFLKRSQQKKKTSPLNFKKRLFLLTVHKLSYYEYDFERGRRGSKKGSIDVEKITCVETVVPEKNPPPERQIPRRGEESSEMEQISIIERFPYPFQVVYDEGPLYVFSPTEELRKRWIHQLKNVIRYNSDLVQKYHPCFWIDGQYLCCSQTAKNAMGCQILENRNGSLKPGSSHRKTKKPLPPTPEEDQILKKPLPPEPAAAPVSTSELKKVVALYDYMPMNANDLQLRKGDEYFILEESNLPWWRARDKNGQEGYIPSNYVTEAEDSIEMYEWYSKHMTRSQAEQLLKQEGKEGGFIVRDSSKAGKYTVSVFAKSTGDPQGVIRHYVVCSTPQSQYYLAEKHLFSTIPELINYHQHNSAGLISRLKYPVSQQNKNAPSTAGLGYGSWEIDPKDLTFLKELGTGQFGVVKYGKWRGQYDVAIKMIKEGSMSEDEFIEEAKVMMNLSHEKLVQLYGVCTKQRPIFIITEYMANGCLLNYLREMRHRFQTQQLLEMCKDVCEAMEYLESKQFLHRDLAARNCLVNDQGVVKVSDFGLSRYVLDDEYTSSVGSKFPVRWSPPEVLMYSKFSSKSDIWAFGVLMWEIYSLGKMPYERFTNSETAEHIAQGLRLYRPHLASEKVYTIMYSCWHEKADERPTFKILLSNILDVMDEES

Regarding `CCCNc1cccc(-n2ncc3c(N/N=C/c4ccncc4)ncnc32)c1`, the inhibition in assay [1] was determined as 13.2%; in assay [2], 14.2%; in [3] it was 62.9%; in [4], 1.67%; in assay [5], 13.4%; in assay [6], 8.53%. In addition, the inhibition in assay [7] was 51%; in [8], 1.43%; in assay [9], 4.2%; in [10] it was 2.59%; in assay [11] it was 12.1%; in assay [12] it was 1.93%. Moreover, the inhibition in assay [13] was 7.68%; in [14], 3.46%; in assay [15], 33.5%; in [16], 14%; in assay [17], 71.8%; in assay [18], 2.74%. Besides, the inhibition was 31.4% in [19] and -0.43% in assay [20].
For the compound `CN1CCC(C(=O)Nc2n[nH]c3nc(-c4ccc(O)cc4)c(Br)cc23)CC1`, the inhibition was -2.51% and -3.39% in [1]; -0.49% and 1.32% in assay [2]; 0.8% and 4.39% in assay [3]; 4.12% and 2.58% in [4]; 3.63% and 4.39% in assay [5]; 4.15% and 1.12% in assay [6]. In addition, the inhibition in assay [7] is 9.38% and 6.4%; in assay [8], -3.39% and 0.29%; in [9], -2.64% and 0.46%; in assay [10], -0.63%; in assay [11] it was 7.63% and 4.28%; in assay [12], -0.34% and 1.94%. The inhibition in assay [13] is 0.35% and 3.34%; in [14] it was -1.4% and 2.45%; in [15], -1.83% and 5.5%; in [16], 3.81% and 2.33%; in [17], 5.88% and 4.98%; in [18] it was 2.69% and 0.43%. Besides, the inhibition is 2.01% and 1.22% in assay [19]; 2.13% and 0.11% in [20].
Consider `COc1cccc(-n2ncc3c(N/N=C/c4ccc(C(=O)NCCN(C)C)cc4)ncnc32)c1`, for which the inhibition stood at 40.9% in assay [1]; 18.1% in assay [2]; 73% in [3]; 9.47% in [4]; 46.3% in assay [5]; 9.98% in assay [6]. Also, the inhibition in assay [7] is 53.4%; in [8] it was 1.25%; in assay [9], 1.98%; in [10], 3.74%; in assay [11], 22%; in assay [12], 7.86%. In addition, the inhibition came out at 41% in [13]; 16.7% in assay [14]; 56.4% in assay [15]; 63.6% in [16]; 90.6% in assay [17]; 23% in assay [18]. Further, the inhibition in [19] was determined as 68.7%; in assay [20] it was 0.59%.
For `CS(=O)(=O)CCNCc1ccc(-c2ccc3ncnc(Nc4ccc(OCc5ccccc5)cc4)c3c2)o1`, the inhibition in assay [1] was -1.88%; in assay [2] it was 3.85%; in [3] it was 14.1%; in [4], 3.59%; in assay [5], 8.85%; in assay [6], 2.05%. The inhibition worked out at 13.7% in [7]; 0.51% in assay [8]; 6.4% in [9]; 5.85% in [10]; 9.28% in assay [11]; 1.74% in assay [12]. Also, the inhibition in assay [13] amounted to 2.07%; in [14], 83.8%; in assay [15], 94.1%; in assay [16], 31.4%; in assay [17], 71.2%; in [18], 33%. Moreover, the inhibition stood at 55.7% in [19] and 4.15% in assay [20].
With `COc1c(C(N)=O)cc(-c2ccc(Cl)cc2)cc1-c1ccc(S(N)(=O)=O)cc1`, the inhibition in [1] was -6.03%; in assay [2] it was 1.95%; in assay [3], 3.34%; in assay [4], 4.08%; in assay [5], 6.04%; in assay [6], 3.21%. Also, the inhibition was 4.09% in assay [7]; -1.27% in [8]; -0.85% in assay [9]; 3.55% in [10]; 4.45% in [11]; 1.62% in assay [12]. Besides, the inhibition in [13] was determined as 2.64%; in assay [14] it was 1.55%; in assay [15], 2.79%; in assay [16] it was 2.2%; in assay [17] it was 8.48%; in assay [18] it was 2.27%. The inhibition in assay [19] is 5.74%; in [20], 1.41%.
Take `CS(=O)(=O)CCNCc1ccc(-c2ccc3ncnc(Nc4ccc(OCc5cccc(C(F)(F)F)c5)cc4)c3c2)o1`: the inhibition was -5.12% in [1]; 2.51% in assay [2]; 6.32% in [3]; 3.21% in assay [4]; 6.44% in assay [5]; 2.67% in assay [6]. Besides, the inhibition was 3.19% in assay [7]; -2.4% in assay [8]; 0.46% in assay [9]; 2.05% in assay [10]; 3.02% in assay [11]; 0.91% in assay [12]. Moreover, the inhibition in assay [13] amounted to 2.9%; in [14], 15.5%; in assay [15], 58.8%; in assay [16] it was 6.17%; in [17] it was 26.7%; in assay [18], 14.4%. For the same compound, the inhibition in assay [19] is 34.4%; in assay [20], 0.24%.
For `O=C(Nc1n[nH]c2nnc(-c3cccnc3)cc12)C1CC1`, the inhibition in assay [1] is 1.65%; in [2] it was 0.58%; in [3] it was 2.68%; in [4], -0.2%; in [5], 0.81%; in assay [6] it was -0.91%. Further, the inhibition was -0.57% in [7]; 0.26% in assay [8]; -0.1% in assay [9]; -1.49% in assay [10]; -1.56% in [11]; -0.82% in [12]. Besides, the inhibition in assay [13] was -1%; in [14], 0.34%; in assay [15] it was 1.5%; in assay [16], -2.25%; in assay [17] it was 2.57%; in assay [18], -1.02%. Also, the results for the inhibition in [19] and in [20] were -0.99% and -0.29%, respectively.
